# Measurements taken from paper PMC12670160, “A drug-repurposing screen of FDA- and EMA-approved drugs identifies two NF-κB inhibitors active against eumycetoma” (Journal of Antimicrobial Chemotherapy, 2025).
# Where a name gives a salt, the structure may show the parent alone. Read-outs that look alike come from different tables or passages of the source. Screen size: about 5,300 compounds; about 130 (2.5%) showed an effect of 50% or more. This excerpt belongs to a sample that is enriched for strong results.
# Test system: M. mycetomatis strain mm55
# Details: primary screen, metabolic activity vs growth control, 96 h, 2 µM, inhibitor
SMILES,% viability (Madurella mycetomatis metabolic activity at 2µM (%)) [%],% viability [%]
"O=C(CCCN1CCC2(CC1)C(=O)NCN2c1ccccc1)c1ccc(F)cc1 [ONC0000014, spiperone]",,87.63
"C=CC(=O)N1CCCC(n2c(=O)n(-c3ccc(Oc4ccccc4)cc3)c3c(N)ncnc32)C1 (stereo not shown) [ONC0004392, ono4059]",,98.71
"CO[C@H]1CC[C@H](N(c2cc(C3=CCCCC3)sc2C(=O)O)C(=O)[C@H]2CC[C@H](C)CC2)CC1 [ONC0000943, vch916]",,78.62
"C[C@]12C=CC(=O)C=C1CCC1C2[C@@H](O)C[C@@]2(C)C1CC[C@]2(O)C(=O)COC(=O)CCC(=O)O (stereo partly shown) [ONC0004028, prednisolone hemisuccinate]",,62.59
"COc1ccc2c(NC(=O)Nc3cccc(C(F)(F)F)n3)ccnc2c1 [ONC0002529, a1070722]",,76.76
"CCOC(=O)[C@H](CCc1ccccc1)N[C@@H](C)C(=O)N1CCC[C@H]1C(=O)O [ONC0000561, enalapril maleate]",,109.8
"CCO/N=C(/C(=O)N[C@@H]1C(=O)N2C(C(=O)O)=C(Sc3nc(-c4cc[n+](C)cc4)cs3)CS[C@H]12)c1nsc(NP(=O)(O)O)n1 [ONC0002991, ceftarolinefosamil]",,80.17
"COc1ccc(/C=C/CCCCOc2ccc(C(=O)c3cccc(C(=O)O)c3)cc2CCC(=O)O)cc1 [ONC0003815, ly223982]",,21.75
"Nc1nc2nn[nH]c2c(=O)[nH]1 [ONC0002792, azaguanine8]",,265.7
"NC(=O)c1nc[nH]c1O [ONC0003682, 5hydroxy1himidazole4carboxamide]",,60.3
"CCCCOc1ccc(CC(=O)NO)cc1 [ONC0000683, bufexamac]",,91.55
"c1ccc2c(c1)[I+]c1ccccc1-2 [ONC0002720, diphenyleneiodonium]",,44.4
"CCOC(=O)Nc1nc2ccccc2[nH]1 [ONC0004223, lobendazole]",,137.9
"CC(C)[C@H](N)C(=O)OCCOCn1cnc2c(=O)[nH]c(N)nc21 [ONC0004144, valacyclovir hydrochloride]",,101.2
"COCCNC(=O)COc1ccc(OCCNC[C@H](O)COc2ccccc2)cc1 [ONC0001450, zd7114]",,94.55
"O=C(OOC(=O)c1ccccc1)c1ccccc1 [ONC0003111, benzoyl peroxide]",,80.87
"CC1=C(CCC(=O)O)c2cc3[nH]c(cc4nc(cc5[nH]c(cc1n2)c(C)c5C(C)O)C(C)=C4C(C)O)c(C)c3CCC(=O)O (stereo not shown) [ONC0002122, hematoporphyrin]",,86.42
"COc1ccc(C[C@H](C)NC[C@@H](O)c2ccc(O)c(NC=O)c2)cc1 [ONC0001548, formoterol]",,81.88
"Cc1cccc(NC(=O)N[C@@H]2N=C(c3ccccc3)c3ccccc3N(CC(=O)c3ccccc3C)C2=O)c1 [ONC0005568, ym022]",,88.21
"CCCC[C@H](C)C[C@H](O)/C=C/[C@H]1[C@H](O)CC(=O)[C@@H]1CCCC/C=C/C(=O)O [ONC0005482, limaprost]",,96.34
"CC(C)(S)C(=O)N[C@@H](CS)C(=O)O [ONC0003276, bucillamine]",,45.36
"Cc1c(C(=O)NCc2cccnc2)nn(-c2ccc(Cl)cc2Cl)c1-c1ccc(Cl)cc1 [ONC0001432, mj15]",,60.06
"CC12CCC(C(Br)C1=O)C2(C)C (stereo not shown) [ONC0003727, 3bromocamphor]",,127.8
"CCCCN(CCCC)CCC(O)c1cc2c(Cl)cc(Cl)cc2c2cc(C(F)(F)F)ccc12 (stereo not shown) [ONC0003518, halofantrinehcl]",,46.17
"CO[C@H](C(=O)[C@@H](O)[C@@H](C)O)[C@@H]1Cc2cc3cc(O[C@H]4C[C@@H](O[C@H]5C[C@@H](O)[C@H](O)[C@@H](C)O5)[C@@H](O)[C@@H](C)O4)c(C)c(O)c3c(O)c2C(=O)[C@H]1O[C@H]1C[C@@H](O[C@H]2C[C@@H](O[C@H]3C[C@](C)(O)[C@H](O)[C@@H](C)O3)[C@H](O)[C@@H](C)O2)[C@H](O)[C@@H](C)O1 [ONC0003516, plicamycin mithramycin]",,50.92
"O=C(CCCCCCC(=O)NO)NO [ONC0001756, sbha]",,85.39

SMILES,% viability (Madurella mycetomatis metabolic activity at 2µM (%)) [%],% viability [%]
"CN1CCN(C(=O)C2C(C(=O)O)[C@@H]3CC[C@H]2O3)CC1 (stereo partly shown) [ONC0001871, lb100]",,109.3
"COc1ccc(NS(=O)(=O)c2ccc(N=Nc3ccc(O)c(C(=O)O)c3)cc2)nn1 [ONC0003399, salazodine]",,47.95
"CCCCCCCCCCC(CO)CCCCCCCC (stereo not shown) [ONC0003687, 2octyldodecan1ol]",,64.53
"Cc1c(S(=O)(=O)O)oc2c1C(=O)C(=O)c1c-2ccc2c1CCCC2(C)C [ONC0003377, sodiumtanshinoneiiasulfonate]",,55.5
"CC[C@@H]1C(=O)N(C)c2cnc(Nc3ccc(C(=O)N[C@H]4CC[C@H](N5CCN(CC6CC6)CC5)CC4)cc3OC)nc2N1C(C)C [ONC0005061, bi6727 volasertib]",,89.64
"CCCC(=O)Nc1ccc(OCC(O)CNC(C)C)c(C(C)=O)c1 (stereo not shown) [ONC0003369, acebutolol hydrochloride]",,44.26
"C[N+]1(C)C2CCC1CC(OC(=O)C(CO)c1ccccc1)C2 (stereo not shown) [ONC0003986, methylatropine nitrate]",,73.02
"CCCCN(CCCC)CC(O)c1cc(Cl)cc2c1-c1ccc(Cl)cc1/C2=C/c1ccc(Cl)cc1 (stereo not shown) [ONC0000941, lumefantrine]",,75.53
"COc1cc2c(NC3CCN(C)CC3)nc(N3CCCN(C)CC3)nc2cc1OCCOCCN(C)C [ONC0002054, unc0321]",,65.32
"CN1CCN(C(=O)CN[C@@H]2C[C@H]2c2ccc(OCc3ccccc3)cc2)CC1 [ONC0000424, rn1]",,85.6
"Cc1cnc(NC(=O)c2cc(Oc3cnc(C(=O)N(C)C)nc3)c3cc(C)oc3c2)cn1 [ONC0005563, pf04937319]",,103.7
"c1cnc(NCc2ccc(CNc3ncccn3)cc2)nc1 [ONC0002000, msx122]",,83.13
"O=C1OC2(c3cc(I)c(O)c(I)c3Oc3c2cc(I)c(O)c3I)c2c(Cl)c(Cl)c(Cl)c(Cl)c21 [ONC0002798, rose bengal sodium salt]",83.07,
"C[C@]12CCC(=O)C=C1CCC1C2C(=O)C[C@@]2(C)C1CC[C@]2(O)C(=O)CO (stereo partly shown) [ONC0005338, cortisone]",,64.83
"O=c1[nH]ccc2cc(OC3CCNCC3)ccc12 [ONC0001198, sar407899 hydrochloride]",,94.6
"Cc1csc2c(N[C@@H](C)CN3CCN(S(=O)(=O)c4ccc(Cl)c(Cl)c4)CC3)ncnc12 [ONC0001129, lpa2 antagonist 1]",,45.06
"Cc1c[nH]c(-c2cnc(NCCNc3ccc(C#N)cn3)nc2-c2ccc(Cl)cc2Cl)n1 [ONC0004531, chir99021 ct99021 hcl]",,57.04
"CN1C2C[C@H](OC(=O)[C@H](CO)c3ccccc3)C[C@@H]1[C@@H](O)C2 [ONC0003283, anisodamine hydrobromide]",,41.57
"CC(=O)OCC1=C(C(=O)O)N2C(=O)[C@@H](N)[C@H]2SC1 [ONC0004514, 7aminocephalosporanic acid]",,52.68
"OCCN1CCN(CCCN2c3ccccc3Sc3ccc(C(F)(F)F)cc32)CC1 [ONC0003193, fluphenazine hydrochloride]",,105.7
"CN(C)c1ccc(/C=C2\CCCN=C2c2cccnc2)cc1 [ONC0002266, dmabanabaseine]",,49.52
OCCCNc1cc(-c2ccnc(Nc3cccc(Cl)c3)n2)ccn1 [cgp60474],,9.09
"CC[C@]1(O)C[C@H]2CN(CCc3c([nH]c4ccccc34)[C@@](C(=O)OC)(c3cc4c(cc3OC)N(C)[C@H]3[C@@](O)(C(N)=O)[C@H](O)[C@]5(CC)C=CCN6CC[C@]43[C@@H]65)C2)C1 [ONC0000288, vindesine sulfate]",,94.86
"CC(COc1ccccc1)NC(C)[C@H](O)c1ccc(O)cc1 (stereo partly shown) [ONC0000598, isoxsuprine hydrochloride]",,84.27
"CC(C)c1ccc(C(=O)NC(=N)N)cc1S(C)(=O)=O [ONC0004136, cariporide]",,93.97
"C[C@H]1COC2=C1C(=O)C(=O)c1c2ccc2c1CCCC2(C)C [ONC0001081, cryptotanshinone]",,49.66
